This passage reports sensor-assay potency score (higher = more potent) results from the OligoGym collection.
Note: reference of the scale not given here.

One test has as its target SLC29A3. Description: pooled miR-30 sensor sort-seq; sequence = guide strand. Particulars: shRNA.
For the sequence TTGCGGAGTTTGAACATCCAGT, the sensor-assay potency score (higher = more potent) was -0.979.
As to TTGCTTGCATCTCGCTGTCAGC, the sensor-assay potency score (higher = more potent) is -1.44.
Still for that read-out and setting: next, TATGACTGGAATATCTGCCTTG: 0.374.

Another test addresses SLC2A14. The test is described as above. The note with it: shRNA.
For TAAATAGTAAGCAGCAGAGGGG, the sensor-assay potency score (higher = more potent) was -1.17.
Still for that read-out and setting: next, TAGTGATTCTTTAATAACAAAG: -1.67; TTATGATCGTCTCAGGAGCATT: -1.97.
Same read-out and setting: next, TTTATGATCGTCTCAGGAGCAT: -0.333.
As for TCCCAGATCTATCTGCACCGTG, the sensor-assay potency score (higher = more potent) is -0.88.
On the same count and under the same terms, next, TTCGTGAGCAGCACCTCAGAGG: -0.817; AATTCCAATAACTATGCCCAGC: -1.73; TCAGCATTTCAACTGACTCAGC: -0.914.
On the same count and under the same terms, next, TTAACAAAGAGTCCGACGGAAA: -1.6; ATAAATTCCTTTATGATCGTCT: 0.823; TGATTCTTTAATAACAAAGAAA: -1.69.
On to TTACACAGTCCCATAAGGCAGC, for which the sensor-assay potency score (higher = more potent) is -0.403.
